7 compounds from PubChem BioAssay (NCI) can be followed below.

Test systems include SR leukemia; RPMI-8226 leukemia; OVCAR-8 ovarian; OVCAR-5 ovarian; OVCAR-4 ovarian; SK-OV-3 ovarian; IGROV1 ovarian; OVCAR-3 ovarian; HS 578T breast; NCI/ADR-RES ovarian; T-47D breast; BT-549 breast; MDA-MB-435 melanoma; SW-620 colon; MCF7 breast; HCT-116 colon; HCC-2998 colon; KM12 colon.
Holding throughout (experiment): NCI-60 one-dose screen, 48 h (100 = growth as untreated, 0 = no growth, -100 = all killed)
Settings in all cases: 10 µM unless noted

Structures are written as SMILES. This is part of a sample that, as a whole, favours compounds with a hit. Of some 83,000 tested, about 20% had one in any assay.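 Compound tested at a single concentration for 48 hours in 96-well plates; a percent growth value below 10 was scored as active.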 A number with no mark means an inactive call. Calls of active or inactive are those of the source.

As for `O=C1OCC2=C1C(c1cccc(C(F)(F)F)c1)c1cc3c(cc1N2CCO)CCC3` (stereo unspecified), the growth with SR leukemia was 11.1%; in the assay with RPMI-8226 leukemia, 17.9%; with OVCAR-8 ovarian it was 5.39% (active); in the assay with OVCAR-5 ovarian, 36.1%; in the assay on OVCAR-4 ovarian it was 52.3%; with SK-OV-3 ovarian it was 5.48% (active). Besides, the growth in the assay with IGROV1 ovarian was 23.5%; with OVCAR-3 ovarian it was -17.8% (active); in the assay with HS 578T breast, 28%; with NCI/ADR-RES ovarian, 17.7%; with T-47D breast, 75%; with BT-549 breast it was 22%. Also, the growth in the assay on MDA-MB-435 melanoma was -44.3% (active); with SW-620 colon, 24%; with MCF7 breast, 16.3%; in the assay with HCT-116 colon it was 4.17% (active); with HCC-2998 colon, 11.2%; in the assay with KM12 colon, 4.92% (active).

As to `COc1ccc(-c2cc(-c3cc(OC)c(OC)c(OC)c3)c(C#N)c(=O)n2CCCCC(=O)O)cc1`, the growth in the assay on SR leukemia was 72.6%; in the assay on RPMI-8226 leukemia, 84.3%; in the assay on OVCAR-8 ovarian it was 92.4%; in the assay on OVCAR-5 ovarian it was 105%; in the assay with OVCAR-4 ovarian, 91.5%; in the assay on SK-OV-3 ovarian, 125%. The growth was 104% in the assay with IGROV1 ovarian; 99.6% with OVCAR-3 ovarian; 87.7% in the assay on HS 578T breast; 102% in the assay with NCI/ADR-RES ovarian; 72.6% with T-47D breast; 102% in the assay on BT-549 breast. For the same compound, the growth is 80.2% in the assay with MDA-MB-435 melanoma; 98% in the assay with SW-620 colon; 93.2% in the assay on MCF7 breast; 94.1% with HCT-116 colon; 105% in the assay on HCC-2998 colon; 94.6% with KM12 colon.

For the compound `O=[N+]([O-])c1cc(C(F)(F)F)ccc1Sc1ccc(C(F)(F)F)cc1[N+](=O)[O-]`, the growth with SR leukemia is 7.21% (active); in the assay on RPMI-8226 leukemia, 34.2%; with OVCAR-8 ovarian, 85.7%; in the assay with OVCAR-5 ovarian, 132%; in the assay on OVCAR-4 ovarian it was 44.6%; in the assay on SK-OV-3 ovarian it was 56%. For the same compound, the growth in the assay on IGROV1 ovarian is 77.7%; with OVCAR-3 ovarian, 92.3%; in the assay with HS 578T breast it was 66.3%; with NCI/ADR-RES ovarian, 82.5%; in the assay on T-47D breast, 70%; in the assay with BT-549 breast it was 79.3%. For the same compound, the growth was 21.3% in the assay on MDA-MB-435 melanoma; 20.6% with SW-620 colon; 67.7% in the assay with MCF7 breast; 10.7% with HCT-116 colon; 99.4% in the assay with HCC-2998 colon; 65.8% in the assay with KM12 colon.

Consider `O=C1OCC2=C1C(c1cccc([N+](=O)[O-])c1)c1cc3c(cc1N2CCO)CCC3` (stereo unspecified), for which the growth in the assay on SR leukemia was 15.2%; in the assay with RPMI-8226 leukemia, 17%; in the assay with OVCAR-8 ovarian it was 5.88% (active); in the assay with OVCAR-5 ovarian, 43.5%; in the assay with OVCAR-4 ovarian, 40%; in the assay with SK-OV-3 ovarian it was 27%. In addition, the growth was 25.9% in the assay with IGROV1 ovarian; -1.17% (active) in the assay with OVCAR-3 ovarian; 21.9% in the assay with HS 578T breast; 3.57% (active) with NCI/ADR-RES ovarian; 65.9% with T-47D breast; 31.5% with BT-549 breast. Further, the growth with MDA-MB-435 melanoma is -34.9% (active); in the assay on SW-620 colon, 22.2%; in the assay with MCF7 breast, 20%; in the assay on HCT-116 colon, 7.18% (active); in the assay with HCC-2998 colon, 6.84% (active); in the assay with KM12 colon, 15.7%.

For `O=C1/C(=C/c2ccc(F)c(F)c2)CN(C(=O)C(Cl)Cl)C/C1=C\c1ccc(F)c(F)c1`, the growth in the assay with SR leukemia is -21.2% (active); in the assay on RPMI-8226 leukemia, -31.4% (active); in the assay on OVCAR-8 ovarian, -95.4% (active); with OVCAR-5 ovarian, -72.6% (active); in the assay with OVCAR-4 ovarian it was -67.1% (active); with SK-OV-3 ovarian it was -35% (active). Also, the growth was -84.5% (active) in the assay with IGROV1 ovarian; -97% (active) with OVCAR-3 ovarian; -38.5% (active) with HS 578T breast; -18% (active) with NCI/ADR-RES ovarian; -46.2% (active) in the assay on T-47D breast; -98% (active) with BT-549 breast. Moreover, the growth with MDA-MB-435 melanoma was -94.8% (active); in the assay on SW-620 colon it was -67.6% (active); with MCF7 breast it was -55.2% (active); in the assay with HCT-116 colon, -98.9% (active); with HCC-2998 colon, -83.4% (active); in the assay with KM12 colon it was -89.2% (active).

On to `O=c1ccc2nc(-c3ccccn3)nn(-c3ccccc3)c-2c1`, for which the growth with SR leukemia was 5.21% (active); in the assay with RPMI-8226 leukemia, 50.3%; with OVCAR-8 ovarian, 87.1%; with OVCAR-5 ovarian, 109%; with OVCAR-4 ovarian, 81.8%; in the assay on SK-OV-3 ovarian, 84.9%. In addition, the growth is 87.9% with IGROV1 ovarian; -21.9% (active) with OVCAR-3 ovarian; 93.9% with HS 578T breast; 98% in the assay with NCI/ADR-RES ovarian; -28.4% (active) in the assay on T-47D breast; 86.6% with BT-549 breast. Moreover, the growth is 90.7% in the assay with MDA-MB-435 melanoma; -61.8% (active) in the assay with SW-620 colon; -56% (active) with MCF7 breast; 48.7% with HCT-116 colon; 98.8% with HCC-2998 colon; 98.4% with KM12 colon.

For `N#Cc1ccccc1OCC(=O)Nc1nc2c(s1)COc1ccccc1-2`, the growth was -19.5% (active) in the assay with SR leukemia; 96.8% in the assay with RPMI-8226 leukemia; 106% in the assay with OVCAR-8 ovarian; 85.4% with OVCAR-5 ovarian; 99.1% in the assay on OVCAR-4 ovarian; 94.7% in the assay on SK-OV-3 ovarian. Also, the growth with IGROV1 ovarian was -3.12% (active); in the assay with OVCAR-3 ovarian, 110%; with HS 578T breast, 99.7%; in the assay on NCI/ADR-RES ovarian it was 104%; in the assay with T-47D breast it was 86.2%; in the assay with BT-549 breast, 122%. Further, the growth is 104% in the assay on MDA-MB-435 melanoma; 103% in the assay on SW-620 colon; 91.4% in the assay on MCF7 breast; 102% with HCT-116 colon; 103% in the assay on HCC-2998 colon; 105% with KM12 colon.
